Test results from PubChem BioAssay (NCI).
This is part of a sample that, as a whole, favours compounds with a hit. Of some 83,000 tested, about 20% had one in any assay.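 Growth was measured after 48 h exposure to one concentration of compound in 96-well plates. Values under 10 count as active.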 Unmarked numbers belong to inactive results. The source made the active and inactive calls.

Columns and labels:
Experiment in all cases: NCI-60 one-dose screen, 48 h (100 = growth as untreated, 0 = no growth, -100 = all killed)
Conditions in all cases: 10 µM unless noted
SR leukemia = test system: SR leukemia
RPMI-8226 leukemia = test system: RPMI-8226 leukemia
OVCAR-8 ovarian = test system: OVCAR-8 ovarian
OVCAR-5 ovarian = test system: OVCAR-5 ovarian
OVCAR-4 ovarian = test system: OVCAR-4 ovarian
SK-OV-3 ovarian = test system: SK-OV-3 ovarian
IGROV1 ovarian = test system: IGROV1 ovarian
OVCAR-3 ovarian = test system: OVCAR-3 ovarian
NCI/ADR-RES ovarian = test system: NCI/ADR-RES ovarian

Row | SMILES | growth (SR leukemia) | growth (RPMI-8226 leukemia) | growth (OVCAR-8 ovarian) | growth (OVCAR-5 ovarian) | growth (OVCAR-4 ovarian) | growth (SK-OV-3 ovarian) | growth (IGROV1 ovarian) | growth (OVCAR-3 ovarian) | growth (NCI/ADR-RES ovarian)
1 | Cc1cc(C(=O)Nc2cc(Oc3ccc4nc(NC(=O)C5CC5)cn4n3)ccc2C)n(C)n1 | 29.5% | 48.6% | 30.2% | 11.6% | 49% | 17.9% | 12% | 52.8% | 60.2%
2 | C#Cc1cccc(Nc2ncnc3cc(OCCOC)c(OCCOC)cc23)c1 | 51.3% | 70.1% | 40.4% | 48.4% | 54.3% | -21.9% (active) | 8.02% (active) | 64.2% | 56.9%
3 | COc1ccc2c(OCc3nnc4ccc(-c5ccccc5)nn34)ccnc2c1 | 80.9% [2.5 µM] | 104% [2.5 µM] | 102% [2.5 µM] | 87.3% [2.5 µM] | 100% [2.5 µM] | 73.3% [2.5 µM] | 106% [2.5 µM] | 110% [2.5 µM] | 76.3% [2.5 µM]
4 | COC(=O)Nc1nc2ccc(C(=O)c3ccc(N(C)C4COC4)cc3)cc2[nH]1 | 14.4% | 22.5% | 11% | 52.4% | 57.2% | 6.93% (active) | 28.5% | 31.9% | 12%
5 | CNC(=O)c1cc(COc2nnc(Nc3ccc(Cl)cc3)c3ccoc23)ccn1 | 61.3% | 89.9% | 14.3% | 23.5% | -38.4% (active) | -60.8% (active) | 24.7% | 46.6% | 15.2%
6 | O=C(O)C1(Cc2cccc(Nc3nccs3)n2)CCC(Oc2cccc(Cl)c2F)CC1 (stereo not drawn) | 47.5% | 59.8% | 56.6% | 80.1% | 106% | 62.7% | 76.7% | 71.2% | 46.4%
7 | COc1cc(F)c(F)c(Nc2ccc(I)cc2F)c1NS(=O)(=O)C1(C[C@H](O)CO)CC1 | 57.7% | 37.8% | 45.7% | 13.5% | 46% | 51.3% | 9.36% (active) | 83.1% | 45.5%
8 | FC(F)c1nc2ccccc2n1-c1nc(N2CCOCC2)nc(N2CCOCC2)n1 | 1.58% (active) | 8.02% (active) | -8.56% (active) | 1.3% (active) | -17.1% (active) | -46% (active) | -37% (active) | -0.63% (active) | -12.9% (active)
9 | COc1cccc2cc(-c3nc(C4CCC(C(=O)O)CC4)n4ncnc(N)c34)[nH]c12 (stereo not drawn) | 7.63% (active) | 7.52% (active) | 1.18% (active) | 25.6% | -23.4% (active) | -26% (active) | -12.9% (active) | 12.3% | 2.94% (active)
10 | COc1cc2ncnc(Nc3ccc(O)cc3)c2cc1OC | 27.1% | 97.2% | 70.7% | 59.2% | 88.1% | 5.29% (active) | 38.2% | 87.4% | 91.3%
11 | O=C(Nc1cn[nH]c1-c1nc2ccc(CN3CCOCC3)cc2[nH]1)NC1CC1 | -11.9% (active) | 108% | 28.7% | 22.5% | 78.5% | -5.97% (active) | 9.49% (active) | 11.7% | 76.3%
12 | CCc1nc(C(N)=O)c(Nc2ccc(N3CCC(N4CCN(C)CC4)CC3)c(OC)c2)nc1NC1CCOCC1 | 1.01% (active) | 28.3% | 39.6% | 26.5% | 81.2% | 4.92% (active) | 4.12% (active) | 53.4% | 32%
